Reference: PubChem BioAssay (NCI)
About 83,000 compounds went through this panel and 20% of them were active in at least one assay; those are over-represented in the sample as a whole.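 Values shown are percent growth following 48 h exposure of cells in 96-well plates to a single concentration of compound; below 10 was considered active.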 A number with no mark means an inactive call. Calls of active or inactive are those of the source.

Test system: NCI-H322M lung
Assay: NCI-60 one-dose screen, 48 h (100 = growth as untreated, 0 = no growth, -100 = all killed)
Conditions: 10 µM unless noted
Protocol: Growth inhibition of the NCI-H322M human Non-Small Cell Lung tumor cell line is measured as a screen for anti-cancer activity. Cells are grown in 96 well plates and exposed to the test compound for 48 hours. Compounds are tested at a single concentration, which is 10^-5 M for most compounds. The reported endpoint is percent growth (GI% or GIPRCNT), where numbers from 0 - 100% represent growth inhibition, and numbers from -100% - 0 represent cell death. For example, a value of 40 represents 60% growth inhibition. A value of 0 means no net growth occurred over the course of the experiment. A value of -40 indicates 40% of cells at the beginning of the experiment died by the end of the experiment. A value of -100 means all cells are dead at the end of the experiment.
NCI-60 Human Tumor Cell Lines Screen was performed using the standard one-dose NCI protocol, which is described in more detail at https://dtp.cancer.gov/discovery_development/nci-60/default.htm.
Compounds with GIPRCNT values below 10 were considered active. Activity score was based on GIPRCNT using the following formula: […]
Score is 0 for GIPRCNT values of 100 or above, 50 for GIPRCNT values of 0, and 100 for GIPRCNT values of -100.

Point of comparison: `CCOC(=O)C1=C(C)NC(SCc2nnc(-c3ccc(Cl)cc3)o2)=NC1c1ccc(Cl)cc1` (stereo not given), growth 82.3%. Against it:
- CC(C)OC(=O)c1ccc([N+](=O)[O-])cc1 — higher, 111%
- CC(=O)[C@@]1(O)[C@H](C)C[C@H]2[C@@H]3C=C(C)C4=Cc5c(cnn5-c5ccccc5)C[C@]4(C)[C@H]3[C@@H](O)C[C@@]21C — lower, 75.9%
- COc1ccc(C(=O)/C=C/c2cn(-c3ccccc3)nc2-c2cccc(Nc3ccnc4cc(Cl)ccc34)c2)cc1 — higher, 101%
- Cc1n(Cc2ccc3ccccc3n2)cc[n+]1Cc1ccc2ccccc2n1 — higher, 103%
- CC(=O)c1nn(-c2ccccc2)/c(=N\N=C\c2coc3ccc(F)cc3c2=O)s1 — higher, 104%
- CN1CCN(Cc2ccc(NC(=O)c3cnc(F)c(C#Cc4cnc(N)c5ncccc45)c3)cc2C(F)(F)F)CC1 — lower, 33.7%
- CCCCCCCCCCCCCCC(C(=O)OCC)C(=O)OCC — higher, 104%
- Fc1[nH]nc2ccc([C@@H]3Nc4ccc5[nH]ncc5c4[C@H]4C5CCC(C5)[C@@H]34)cc12 (stereo not given in full) — lower, 47.7%
- CCCCCCCCCCCCCCCCCC1=NC(C)(C)CN1C(C)(C)CO — lower, 16.3%
- O=c1[nH]cnc2nc[nH]c12 — higher, 94.9%
- COc1c(B(O)O)cccc1-c1nc2ccc3[nH]ncc3c2c2c1CCCC2 — lower, 16%
- COc1cccc2nc(Nc3cccc(NC(=O)c4ccc(N5CCN(C)CC5)c(C(F)(F)F)c4)c3)ccc12 — lower, 42.6%
- CCOc1c(C#N)c2c(N)ncnc2n1C1OC(CO)C(O)C1O (stereo not given) — lower, 76.6%
- CC(C)NC(=O)OCC#CCOC(=O)NC(C)C — higher, 86.8%
- COc1cc(C)cc2oc3oc(=O)c(-c4csc(-c5cc6ccccc6oc5=O)n4)cc3c(=O)c12 — higher, 105%
- COc1ccc(C(=O)c2cc(C)c(OC)c(C)c2)cc1OC(=O)CCl — lower, 42.7%
- Clc1cn2cc(-c3ccc(Cl)c(Cl)c3Cl)nc2s1 — higher, 91.9%
- COc1c(-c2cc(-c3ccc(C)o3)[nH]c(=O)n2)c(O)cc2occc12 — higher, 90.7%
- CN(C)c1ccc(/C=C(\C#N)c2nc3ccccc3n2C)cc1 — lower, 46.5%
- CCCCCCCCCCCCCCCCS(=O)(=O)Nc1cc(C(=O)NN)cc(C(=O)NN)c1 — lower, 56.9%
- CCCCCCCCCCCC1=NC(C)(C)CN1C(C)(C)CO — higher, 92.6%
- Nc1cc2nc3ccccc3oc-2cc1=O — higher, 108%
- CSCCC1NC(=O)C(C(C)=Nc2ccccc2)=C1O (stereo not given) — higher, 102%
- CCCCCCCCCCCCCCCCOc1ccc(S(=O)(=O)N(C)C)cc1[N+](=O)[O-] — higher, 103%
- COc1ccc(Sc2[nH]c(C=O)c3ccccc23)cc1 — lower, 46.8%
- O=C(NCCNC(=O)c1cc(S(=O)(=O)NCCc2ccccc2)c(O)c(O)c1O)c1cc(S(=O)(=O)NCCc2ccccc2)c(O)c(O)c1O — lower, 39.5%
- CCCCN(CCCC)CCC(=O)c1ccc(OC)c2ccccc12 — higher, 104%
- FC(F)(F)c1ccc(/C=N/Nc2nnc3n2N=C(c2ccc(Cl)cc2)CS3)cc1 — lower, 60.9%
- COc1cc(-c2nc(-c3nc4cc(C(=O)c5ccccc5)ccc4[nH]3)cc3c2[nH]c2ccccc23)cc(OC)c1OC — higher, 99.4%
- COc1ccc(C(=O)c2c(N)nc3n2CCCC3)cc1OC — higher, 96.2%
- Fc1ccc(-c2ccnc3nc(-c4ccncc4)nn23)cc1 — higher, 99.4%
- CCCCCNCCCCCNc1cc(OC)cc2cccnc12 — higher, 89.4%
- NNC(=O)Cc1ccccc1 — lower, 74.2%
- CC(=O)Nc1nonc1-c1nc2ccccc2n1Cc1ccc(C(C)(C)C)cc1 — higher, 83%
- COc1cc(-c2csc(NC(=O)Nc3cccc(C(F)(F)F)c3)n2)cc(OC)c1OC — lower, 68.3%
- CCOC(=O)c1c(NC(=O)c2ccccc2)sc2c(O)c(CN(CC)CC)ccc12 — lower, 50.6%
- O=C(NC1CC1)c1ccc(-c2nc3ccc4[nH]ncc4c3c3c2CCCC3)cc1 — lower, 41.7%
- CCCCn1c(C)nc2cc(Nc3nc(Cl)nc4nc[nH]c34)ccc21 — lower, 76.8%

In the case of `Nc1ccc(C(OC(=O)c2cc3ccccc3c(Cc3c(O)c(C(=O)OC(c4ccc(N)cc4)(c4ccc(N)cc4)c4ccc(N)cc4)cc4ccccc34)c2O)(c2ccc(N)cc2)c2ccc(N)cc2)cc1`, the growth was 3.77% (active).
